Source: PubChem BioAssay

How the values were obtained:
[1] = tested on: Human papillomavirus type 1a protein E7 (residues 44-93); experiment: small molecules binding HPV E7 44-93 – biochemical, small-molecule microarray, residues 44-93, 635 nm fluorescence, primary screen (AID 1108); conditions: fluorescence 635 nm, higher = more signal;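 further: E7 fragment applied at 1 µg/mL in TBST for 1 h at 4 C; score combines spot fluorescence with its signal to noise ratio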
[2] = hepatitis C replication reporter changes, two-sided – Huh7 cells, luciferase reporter, HCV replication inhibitor project, primary screen (AID 1109); conditions: Huh7 HCV replicon luciferase reporter, 48 h; higher = more signal;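 further: huh7 hepatoma cells harbouring a luciferase neomycin HCV replicon reporter; luciferase luminescence as measure of HCV replicon replication; test concentration not given here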
[3] = target: Left-right determination factor 2 (Homo sapiens) (UniProt O00292); experiment: small molecules binding LEFTY2 protein – biochemical, small-molecule microarray, 635 nm fluorescence scan, primary screen (AID 1110); conditions: higher = more signal
Sequence of Left-right determination factor 2 (Homo sapiens) (O00292 whole entry, looked up): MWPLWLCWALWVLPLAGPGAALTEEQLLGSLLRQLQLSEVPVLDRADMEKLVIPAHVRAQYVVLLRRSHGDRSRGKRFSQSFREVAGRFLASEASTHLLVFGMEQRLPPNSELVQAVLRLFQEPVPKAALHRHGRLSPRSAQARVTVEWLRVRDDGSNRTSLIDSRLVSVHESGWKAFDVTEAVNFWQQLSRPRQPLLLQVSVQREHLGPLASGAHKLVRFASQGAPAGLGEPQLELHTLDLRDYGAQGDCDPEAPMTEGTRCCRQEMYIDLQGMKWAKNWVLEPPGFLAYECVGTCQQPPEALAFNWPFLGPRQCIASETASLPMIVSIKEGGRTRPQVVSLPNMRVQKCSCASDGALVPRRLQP

[4] = target: Calmodulin-1 (Homo sapiens) (UniProt P0DP23); experiment: small molecules binding calmodulin-1 with EGTA – biochemical, small-molecule microarray, Cy5-labelled CALM1, profiling panel (AID 1111); conditions: Cy5-CALM1 binding fluorescence, higher = more signal;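 further: labelled calmodulin applied in Tris saline Tween buffer holding calcium plus EGTA and DTT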
[5] = target: Calmodulin-1 (Homo sapiens) (UniProt P0DP23); experiment: small molecules binding Ca-loaded calmodulin-1 – biochemical, small-molecule microarray, Cy5-labelled CALM1, plus calcium, artefact control for SMM control-protein annotation, profiling panel (AID 1112); conditions: Cy5-CALM1 binding fluorescence, higher = more signal;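 further: score merges spot fluorescence with signal to noise from triplicate slides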
[6] = probe aWnt5a binding to arrayed compounds – biochemical, biotinylated probe, 635/667 nm fluorescence, primary screen (AID 1113); conditions: small-molecule microarray, higher = more signal;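 further: score merges 667 nm fluorescence intensity with signal-to-noise per printed feature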
[7] = probe aShh binding to arrayed compounds – biochemical, biotinylated probe, 635/667 nm fluorescence, primary screen (AID 1114); conditions: small-molecule microarray, higher = more signal;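 further: probe is biotin-labelled aShh protein from a stem cell growth factor screen; measures binding of labelled protein to compounds printed on the slide; score merges feature fluorescence at 667 nm with signal-to-noise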
[8] = probe aNog binding to arrayed compounds – biochemical, biotinylated probe, 635/667 nm fluorescence, primary screen (AID 1115); conditions: small-molecule microarray, higher = more signal;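 further: probe is biotinylated aNog protein used at 0.15 µg/mL for 1 h at 4 C; z-score combines 667 nm fluorescence of each spot with its signal to noise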
[9] = target: Torsin-1A-interacting protein 1 (Homo sapiens) (UniProt Q5JTV8); experiment: compound microarray binding of lysate hLAP1 – cell lysate, small-molecule microarray, COS7 lysate, 635/667 nm fluorescence, primary screen (AID 1116); conditions: 635 nm fluorescence, higher = more signal
Sequence of Torsin-1A-interacting protein 1 (Homo sapiens) (Q5JTV8 whole entry, looked up): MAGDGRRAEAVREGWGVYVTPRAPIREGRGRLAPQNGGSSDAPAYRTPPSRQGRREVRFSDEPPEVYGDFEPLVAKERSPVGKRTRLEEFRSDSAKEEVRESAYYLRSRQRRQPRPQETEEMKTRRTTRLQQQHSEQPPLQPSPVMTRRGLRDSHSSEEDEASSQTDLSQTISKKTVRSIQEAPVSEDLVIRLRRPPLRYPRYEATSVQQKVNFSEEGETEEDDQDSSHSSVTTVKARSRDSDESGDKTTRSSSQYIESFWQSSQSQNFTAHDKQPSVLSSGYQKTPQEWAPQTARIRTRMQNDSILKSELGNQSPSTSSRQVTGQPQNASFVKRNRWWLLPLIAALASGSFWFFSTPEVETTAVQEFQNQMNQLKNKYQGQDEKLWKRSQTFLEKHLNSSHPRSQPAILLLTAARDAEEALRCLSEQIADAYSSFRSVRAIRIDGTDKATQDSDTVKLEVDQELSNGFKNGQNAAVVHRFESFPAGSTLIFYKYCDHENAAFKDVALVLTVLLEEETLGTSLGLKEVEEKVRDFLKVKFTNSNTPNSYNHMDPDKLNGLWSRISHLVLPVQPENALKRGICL

[10] = target: Alpha-bungarotoxin (Bungarus multicinctus) (UniProt P60615); experiment: compounds binding labelled alpha-BTX control protein – biochemical, small-molecule microarray, Alexa647 label, 635/667 nm fluorescence, artefact control for SMM control protein annotation, profiling panel (AID 1117); conditions: alpha-BTX-A647 binding fluorescence, higher = more signal
Sequence of Alpha-bungarotoxin (Bungarus multicinctus) (P60615 whole entry, looked up): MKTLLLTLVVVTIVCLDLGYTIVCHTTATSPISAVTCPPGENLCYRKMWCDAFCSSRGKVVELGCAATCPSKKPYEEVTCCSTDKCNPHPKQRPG

**Q.** With `O=C1C2C=CC(C(O)C(c3ccccc3)c3ccccc3)N(Nc3ccccc3F)C2C(=O)N1c1ccccc1` (stereo not given) as the compound, how does the composite z-score [1] read?
**A.** The composite z-score was 1.45.

**Q.** What about the z-score [2] of the same compound?
**A.** The z-score was -0.942.

**Q.** What about the composite z-score [3] of the same compound?
**A.** The composite z-score was 0.407.

**Q.** What about the composite z-score [4] of the same compound?
**A.** Its composite z-score is 1.04.

**Q.** What about the composite z-score [5] of the same compound?
**A.** The composite z-score was 0.713.

**Q.** And the composite z-score [6]?
**A.** Its composite z-score is 0.0182.

**Q.** And the composite z-score [7]?
**A.** Its composite z-score is 0.108.

**Q.** And the composite z-score [8]?
**A.** Its composite z-score is 0.686.

**Q.** What about the composite z-score [9] of the same compound?
**A.** The composite z-score was 0.855.

**Q.** What about the composite z-score [10] of the same compound?
**A.** Its composite z-score is 0.451.

**Q.** With `COC(=O)[C@@]1(Cc2ccccc2)[C@H]2c3cc(C(=O)N(C)C)n(CCF)c3C[C@H]2CN1C(=O)c1ccccc1` as the compound, how does the composite z-score [1] read?
**A.** Its composite z-score is 0.233.

**Q.** And the z-score [2]?
**A.** The z-score was -1.66.

**Q.** And the composite z-score [3]?
**A.** The composite z-score was -0.555.

**Q.** What about the composite z-score [4] of the same compound?
**A.** The composite z-score was 2.8.

**Q.** And the composite z-score [5]?
**A.** The composite z-score was 1.31.

**Q.** What about the composite z-score [6] of the same compound?
**A.** The composite z-score was -0.0118.

**Q.** And the composite z-score [7]?
**A.** Its composite z-score is -0.305.

**Q.** What about the composite z-score [8] of the same compound?
**A.** The composite z-score was -0.52.

**Q.** What about the composite z-score [9] of the same compound?
**A.** Its composite z-score is 3.08.

**Q.** What about the composite z-score [10] of the same compound?
**A.** Its composite z-score is 1.43.

**Q.** For `COc1ccc(-c2cc3c(c(CCc4ccccc4)n2)[Si](C(C)C)(C(C)C)O[C@H]3c2ccccc2)cn1`, which composite z-score [1] is on record?
**A.** The composite z-score was -0.38.

**Q.** What about the z-score [2] of the same compound?
**A.** Its z-score is -1.8.

**Q.** What about the composite z-score [3] of the same compound?
**A.** Its composite z-score is 0.0069.

**Q.** What about the composite z-score [4] of the same compound?
**A.** Its composite z-score is -0.0526.

**Q.** And the composite z-score [5]?
**A.** Its composite z-score is -0.517.

**Q.** What about the composite z-score [6] of the same compound?
**A.** The composite z-score was -0.12.

**Q.** And the composite z-score [7]?
**A.** The composite z-score was -0.0192.

**Q.** What about the composite z-score [8] of the same compound?
**A.** Its composite z-score is -0.158.

**Q.** What about the composite z-score [9] of the same compound?
**A.** Its composite z-score is -0.309.

**Q.** And the composite z-score [10]?
**A.** Its composite z-score is 0.31.

**Q.** Which composite z-score [1] does the source give for `COCCCNC(=O)[C@]1(Cc2ccccc2N=[N+]=[N-])N=C(c2ccc(OCCCO)cc2)O[C@@H]1c1ccccc1` here?
**A.** The composite z-score was 0.565.

**Q.** And the z-score [2]?
**A.** Its z-score is -1.69.

**Q.** What about the composite z-score [3] of the same compound?
**A.** Its composite z-score is -0.263.

**Q.** What about the composite z-score [4] of the same compound?
**A.** The composite z-score was 2.24.

**Q.** And the composite z-score [5]?
**A.** The composite z-score was 0.908.

**Q.** And the composite z-score [6]?
**A.** Its composite z-score is -0.118.

**Q.** What about the composite z-score [7] of the same compound?
**A.** Its composite z-score is 0.0638.

**Q.** And the composite z-score [8]?
**A.** Its composite z-score is -0.661.

**Q.** What about the composite z-score [9] of the same compound?
**A.** The composite z-score was 1.69.

**Q.** And the composite z-score [10]?
**A.** Its composite z-score is 2.32.

**Q.** Which results are given for `Cc1ccc(S[C@]2(C(=O)NCCN3CCOCC3)CC(=O)N(C(C)C)[C@@H]2c2ccc(CO)cc2I)cc1`?
**A.** composite z-score [1]: 0.89; z-score [2]: -2.32; composite z-score [3]: -0.532; composite z-score [4]: -1.17; composite z-score [5]: -0.693; composite z-score [6]: -0.154; composite z-score [7]: -0.138; composite z-score [8]: -0.119; composite z-score [9]: 0.974; composite z-score [10]: -1.08

**Q.** Which results are given for `C=CCOC(=O)[C@H]1[C@@H]2C(=O)O[C@@H](c3ccccc3)[C@@H](c3ccccc3)N2[C@@H](c2ccc(OCCOC(=O)[C@H]3C[C@H]4C(=O)NCC(=O)N4[C@H]3c3ccc(O)cc3)cc2)[C@]12C(=O)Nc1ccccc12`?
**A.** composite z-score [1]: 1.44; z-score [2]: -2.07; composite z-score [3]: 0.506; composite z-score [4]: 1.18; composite z-score [5]: -0.237; composite z-score [6]: -0.0758; composite z-score [7]: -0.16; composite z-score [8]: -0.217; composite z-score [9]: 1.05; composite z-score [10]: 1.77

**Q.** With `COCCOC(=O)N1C(=O)[C@@]2(c3cc(C#CCCO)ccc31)[C@H](c1ccc(O)cc1)N1[C@H](c3ccccc3)[C@H](c3ccccc3)OC(=O)[C@H]1[C@@H]2C(=O)NC[C@H](O)c1ccccc1` as the compound, how does the composite z-score [1] read?
**A.** The composite z-score was 0.495.

**Q.** And the z-score [2]?
**A.** Its z-score is -1.02.

**Q.** And the composite z-score [3]?
**A.** Its composite z-score is 0.285.

**Q.** What about the composite z-score [4] of the same compound?
**A.** The composite z-score was 0.212.

**Q.** What about the composite z-score [5] of the same compound?
**A.** Its composite z-score is 0.0658.

**Q.** What about the composite z-score [6] of the same compound?
**A.** Its composite z-score is -0.027.

**Q.** And the composite z-score [7]?
**A.** Its composite z-score is 0.204.

**Q.** And the composite z-score [8]?
**A.** The composite z-score was 1.05.

**Q.** And the composite z-score [9]?
**A.** Its composite z-score is 0.981.

**Q.** And the composite z-score [10]?
**A.** The composite z-score was 0.367.

**Q.** For `COc1ccc(C(=O)Nc2ccc(CN3C(=O)[C@@]4(O[C@@H](CC(=O)N(CCO)Cc5ccccc5)[C@H]([Si](C)(C)c5ccc(OC)cc5)[C@H]4C)c4ccccc43)cc2)cc1`, which composite z-score [1] is on record?
**A.** The composite z-score was -0.471.

**Q.** And the z-score [2]?
**A.** Its z-score is -3.92.

**Q.** And the composite z-score [3]?
**A.** Its composite z-score is 0.444.

**Q.** And the composite z-score [4]?
**A.** The composite z-score was 0.655.

**Q.** And the composite z-score [5]?
**A.** The composite z-score was -0.0779.

**Q.** What about the composite z-score [6] of the same compound?
**A.** The composite z-score was -0.14.

**Q.** What about the composite z-score [7] of the same compound?
**A.** Its composite z-score is -0.341.

**Q.** And the composite z-score [8]?
**A.** Its composite z-score is -0.31.

**Q.** And the composite z-score [9]?
**A.** Its composite z-score is 0.121.

**Q.** What about the composite z-score [10] of the same compound?
**A.** The composite z-score was 0.331.
